The campaign covered roughly 330,000 compounds. About 10,000 (3%) were called active. The sample as a whole holds a higher share of actives than the screen did. Unmarked numbers belong to inactive results.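 Rule for the calls: active = inhibition of at least 50% at 8 µM in the primary screen; inactive = the rest.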

The target of this assay is Protein Mdm4 (Homo sapiens) + E3 ubiquitin-protein ligase Mdm2 (Homo sapiens) (UniProt O15151+Q00987). The assay is described as follows: disruptors of Mdm2/MdmX RING complex – cell-based, luminescence, split luciferase, SaOS-2, uHTS, primary screen (AID 485346). The following applies: SaOS-2 split-luciferase Mdm2/MdmX complementation, at 8 µM, hits give high values.
Sequence of Protein Mdm4 (Homo sapiens) + E3 ubiquitin-protein ligase Mdm2 (Homo sapiens) (O15151 whole entry, looked up): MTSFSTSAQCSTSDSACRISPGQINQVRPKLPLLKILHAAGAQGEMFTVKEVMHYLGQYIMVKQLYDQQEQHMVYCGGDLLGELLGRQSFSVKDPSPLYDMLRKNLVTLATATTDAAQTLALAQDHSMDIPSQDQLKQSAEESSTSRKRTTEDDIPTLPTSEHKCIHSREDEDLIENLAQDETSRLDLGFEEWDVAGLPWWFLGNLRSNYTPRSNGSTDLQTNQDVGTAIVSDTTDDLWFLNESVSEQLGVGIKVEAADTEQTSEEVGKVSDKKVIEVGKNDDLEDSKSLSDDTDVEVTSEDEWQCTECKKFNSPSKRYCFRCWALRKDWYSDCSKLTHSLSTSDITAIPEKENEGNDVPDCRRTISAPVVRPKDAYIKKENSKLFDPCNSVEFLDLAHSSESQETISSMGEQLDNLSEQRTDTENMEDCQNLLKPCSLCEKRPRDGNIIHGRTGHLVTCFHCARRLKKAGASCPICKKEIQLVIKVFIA
Sequence of Protein Mdm4 (Homo sapiens) + E3 ubiquitin-protein ligase Mdm2 (Homo sapiens) (Q00987 whole entry, looked up): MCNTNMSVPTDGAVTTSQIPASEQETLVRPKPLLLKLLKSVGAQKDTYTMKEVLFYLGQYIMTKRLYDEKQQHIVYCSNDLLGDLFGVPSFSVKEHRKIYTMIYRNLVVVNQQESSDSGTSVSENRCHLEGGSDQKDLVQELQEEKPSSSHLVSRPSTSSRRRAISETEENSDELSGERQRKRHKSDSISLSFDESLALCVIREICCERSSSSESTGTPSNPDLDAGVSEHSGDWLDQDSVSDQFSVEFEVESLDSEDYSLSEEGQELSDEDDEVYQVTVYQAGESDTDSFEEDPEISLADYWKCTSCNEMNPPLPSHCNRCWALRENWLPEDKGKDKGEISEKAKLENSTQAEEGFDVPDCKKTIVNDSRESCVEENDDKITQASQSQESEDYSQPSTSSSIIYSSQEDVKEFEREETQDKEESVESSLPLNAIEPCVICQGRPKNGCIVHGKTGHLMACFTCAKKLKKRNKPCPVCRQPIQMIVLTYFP
For `S=c1[nH]c(-c2cccs2)cn1-c1ccccc1`, the inhibition is -16.2%. The same measure for `CN1C(=O)[C@H]2[C@@H](/C=C/c3ccccc3)N3C(=O)CN(Cc4ccc(-c5ccccc5)cc4)C(=O)[C@@]3(C)[C@H]2C1=O`: 22.2%; for `Fc1ccc(N2N=C(c3cccs3)CC2c2ccco2)c(F)c1` (centres undefined): 2.13%. The same measure for `O=C1CN(c2nc(-c3ccccc3)c3cc(Br)ccc3n2)c2ccccc2N1`: 66.1% (active). In the case of `S=c1[nH]nc2c3c4c(sc3ncn12)CCCC4` it was 14%. On to `CC(C)=CCCC1(C)C=Cc2c(ccc3c2[nH]c2cc(O)c(C)cc23)O1` (centres undefined), for which the inhibition is 97.9% (active). In the case of `O=C(COc1ccccc1F)Nc1nc(-c2ccccn2)cs1` it was 72.2% (active). In the case of `COc1ccc(-c2c(C(C)=O)c(C)nc3sc4c(=O)n(-c5ccc(C)cc5)nnc4c23)cc1` it was 16.5%. In the case of `CC(C)(C)N1C(=O)[C@H]2[C@@H](c3ccc(Br)cc3)N3C(=O)N(c4cccc(Cl)c4)C(=O)[C@@]3(C)[C@H]2C1=O` it was 10.7%; in that of `Cc1ccc(-c2nc(C)sc2CC(=O)OCC(=O)Nc2c(F)cccc2F)cc1`, 7.55%. In the case of `CCN1C(=O)/C(=C\N2CCOCC2)SC1=S`, the inhibition was 7.76%.

As for `O=C(NCc1ccccc1)c1ccc(S(=O)(=O)Nc2cccc(C(F)(F)F)c2)cc1`, the inhibition is 25.2%. In the case of `O=C(/C=C/c1ccc(Cl)c([N+](=O)[O-])c1)c1ccc(O)cc1` it was 98.7% (active); in that of `COc1ccc(C)cc1NC(=O)CSc1nnc2ccc(-c3ccccn3)nn12`, 15.8%; in that of `Cc1cc(C)c(NC(=O)C[N+](C)(C)CC(O)COc2cccc3ccccc23)c(C)c1` (centres undefined), 12.6%. For `COC(=O)c1ccc(Oc2nc(NC(C)C)nc(SC)n2)cc1`, the inhibition is 22.5%.

`CN(Cc1ccccc1)C(=O)c1cccc(C(=O)N(C)Cc2ccccc2)c1`: the inhibition was -13.2%. In the case of `CC(=O)c1c(C)[nH]c(C(=O)OCC(=O)NCCC(C)C)c1C` it was 17.9%.

Take `COc1ccc(NC(=O)c2cccc3c2C(=O)N(CC2CCCO2)C3)cc1OC` (centres undefined): the inhibition was -24.7%. The same measure for `COc1ccc(C2CC(c3ccccc3)=NN2C(=O)c2ccc(Cl)c([N+](=O)[O-])c2)cc1` (centres undefined): 88.8% (active); for `CC(=O)NCC(=O)N1CCC(n2nccc2NC(=O)CCCc2ccccc2)CC1`: -4.94%. On to `COc1ccc(C/C(N)=N/OC(=O)c2ccco2)cc1OC`, for which the inhibition was 6.65%. In the case of `Cc1ccc(-c2nnn(CC(=O)N(Cc3ccco3)C(C(=O)NC(C)(C)C)c3ccncc3)n2)o1` (centres undefined) it was -5.12%; in that of `CCCC(CNC(=O)COC(=O)C1=NNC(=O)CC1)c1ccc(Cl)cc1Cl` (centres undefined), -11.5%; in that of `COC(=O)c1cc(OCC(=O)NC2CCCc3ccccc32)cc(C(=O)OC)c1` (centres undefined), 1.41%. The same measure for `CCN(CC)CCC(c1cc(OC)c(OC)c(OC)c1)c1c(OC)cc(OC)c2c(-c3ccccc3)cc(=O)oc12` (centres undefined): 62.7% (active). The same measure for `CC(NC(=O)c1cccc(S(=O)(=O)N2CCc3ccccc3C2)c1)c1ccco1` (centres undefined): 3.48%; for `CC(Oc1ccccc1)C(=O)NN1Cc2ccccc2C1=N` (centres undefined): 16.1%. Turning to `Cc1cccc([C@@H]2[C@@H]3C(=O)N(Cc4ccccc4)C(=O)[C@@H]3[C@]3(Cc4ccc(Cl)cc4)C(=O)N(c4cccc(Cl)c4)C(=O)N23)c1`, the inhibition is 8.94%. The same measure for `O=C(Cc1csc(Nc2nc(=S)[nH]c3ccccc23)n1)NCCCN1CCN(c2cccc(Cl)c2)CC1`: 77.1% (active); for `COCc1[nH]nc2c1C(C1C=CCCC1)C(C#N)=C(N)O2` (centres undefined): 23.8%; for `COc1ccc(C2CC(c3cccs3)=NN2c2ccccc2)cc1` (centres undefined): -32.2%. `CCOC(=O)Cc1csc(SCC(=O)Nc2ccc(C)cc2F)n1`: the inhibition is 7.22%. On to `Cc1ccccc1-n1nnc2c(=O)oc3ccccc3c21`, for which the inhibition is 8.39%. The same measure for `COc1cc(OC)c(/C=N/NC(=O)c2ccc([N+](=O)[O-])cc2)cc1Br`: 46.6%. The same measure for `CC1Cc2ccccc2N1S(=O)(=O)c1cccc(C(=O)OCC(=O)N2CCOCC2)c1` (centres undefined): 9.37%; for `COc1cccc(/C=N/Nc2ccc(Cl)nn2)c1`: -64.5%; for `CCCCCNC(=O)C1c2ccccc2Oc2ccccc21`: -5.28%. In the case of `O=C(CNC(=O)c1ccccc1)Oc1ccc([N+](=O)[O-])cc1` it was -9.24%. On to `COc1ccc(C(C(=O)NC2CCCCC2)N(C(=O)c2snc(C(N)=O)c2N)c2ccccc2OC)cc1` (centres undefined), for which the inhibition was 23.2%. Take `CCCCCCC(=O)N(O)C1CC(=O)N(c2ccccc2)C1=O` (centres undefined): the inhibition is 61.2% (active). In the case of `CCc1cccc(C)c1NC(=O)COC(=O)CNC(=O)c1cccs1` it was -18.9%. In the case of `CC1CCCC(NC(=O)c2cc(-c3ccncc3)nc3ccccc23)C1C` (centres undefined) it was -4.9%. In the case of `NS(=O)(=O)c1ccc(N2C(=O)C3C4CC(C(Br)C4Br)C3C2=O)cc1` (centres undefined) it was -13.2%; in that of `Cc1[nH]c(C)c(S(=O)(=O)N2CCN(c3cccc(C(F)(F)F)c3)CC2)c1C(=O)N1CCCCC1`, 76.3% (active); in that of `O=C(c1ccc[nH]c1=S)N1CCN(S(=O)(=O)c2ccc(Br)cc2Cl)CC1`, 2.6%.

As to `CCCCCCCCn1c2c(c(=N)c3c1CCC3)CCCC2`, the inhibition was 87% (active).

Regarding `Cc1cc(O)cc(O)c1C(=O)Cc1cnn(-c2ccccc2)c1`, the inhibition was -9.6%. In the case of `O=C(Nc1ccncc1)c1ccc(Cl)c([N+](=O)[O-])c1`, the inhibition was 6.79%. The same measure for `CC1(c2ccccc2)NC(=O)N(CC(=O)N2CC(=O)Nc3ccccc32)C1=O` (centres undefined): -7.07%; for `Cc1nnc(Nc2ccccc2F)s1`: 1.11%. Take `COc1ccc(Cl)cc1C(=O)NNC(=O)c1nc2nc(C)cc(C)n2n1`: the inhibition was 8.57%. The same measure for `Cc1ccc(Cc2cnc(NC(=O)/C(C#N)=C/c3ccc(-c4cccc([N+](=O)[O-])c4)o3)s2)cc1`: 97.9% (active). The same measure for `C[C@@H]1C[C@@H]2O[C@H]2/C=C\C=C\C(=O)Cc2c(Cl)c(O)cc(O)c2C(=O)O1`: 79.3% (active); for `Cc1[nH]c(C)c(S(=O)(=O)N2CCC(C)CC2)c1C(=O)N1CCCC1`: -8.55%. The same measure for `COc1ccc(-c2nc(-c3ccccc3)no2)c(OC)c1`: 58.4% (active); for `CC1CCN(C(=O)c2ccc(CSc3ccc(Cl)cc3)cc2)CC1`: -14.2%.

In the case of `Cc1ccc(Nc2nc(CSc3nnc(-c4ccncc4)n3-c3ccccc3C)cs2)cc1`, the inhibition was 38.1%. The same measure for `COc1ccc(-c2n[nH]c(C)c2-c2ccccc2OC)c(O)c1`: 38.6%; for `COc1ccc(C2=NN(c3nc4ccccc4s3)C(=O)C2)cc1`: 1.88%.

As for `C=CCC[C@@H](Cc1ccc(F)cc1)C(=O)OC[C@@H](C)NC(=O)[C@H](CC=C)CC(=O)N(CCO)Cc1ccccc1`, the inhibition is 24%. In the case of `C/C(=N/OC(=O)c1ccc(Br)cc1)c1ccc(C)cc1` it was 5.85%. The same measure for `Cc1ccc2c(cnn2C(=O)CCC(=O)NC2CCCC2)c1`: 7.95%.

Take `CCCCNc1c(-c2cccc(Sc3ccc(OC)cc3)c2)nc2ccccn12`: the inhibition was 78.3% (active). Turning to `Cc1ccc(N2C(=O)CC(Sc3ncn[nH]3)C2=O)cc1` (centres undefined), the inhibition is 7.7%. In the case of `Cn1nc(C(=O)OCC(=O)N(Cc2ccccc2)C(C)(C)C)c2ccccc2c1=O` it was 14.1%; in that of `c1csc(-c2nnc(COc3ccc4c(c3)OCO4)o2)c1`, -40.3%. Consider `Clc1ccc(-c2nc3ccccn3c2CN2CCSCC2)cc1`, for which the inhibition is 15.3%. In the case of `Cc1ccc(C(=O)O)cc1N1C(=O)CCCC1=O`, the inhibition was -17.1%. In the case of `Cc1cc(O)c(C(=O)/C=C/c2c(F)c(F)c(F)c(F)c2F)c(=O)o1` it was 8.23%; in that of `Cc1ccc(NC(=O)CCCNC(=O)c2ccc(Cl)cc2)cc1S(=O)(=O)N1CCCCC1`, 14.3%. The same measure for `Cc1nnnn1/C(=C\c1ccccc1)C(=O)OCC(=O)N1CC2(C)CC1CC(C)(C)C2` (centres undefined): 57.8% (active); for `N#Cc1c(N)sc2c1CCN(C(=O)OCc1ccccc1)C2`: 17.8%. The same measure for `O=C(NNc1c2ccccc2nc2ccccc12)c1cc2ccccc2cc1O`: 35.2%; for `CCSc1nsc(NC(=O)Nc2cccc(C(C)=O)c2)n1`: 62.3% (active).

Turning to `O=C(N/N=C/c1sc(N2CCCCC2)nc1-c1cccs1)c1cccnc1`, the inhibition was 57.4% (active).

For `N#C/C(=C\c1ccccc1)c1n[nH]c(Cn2cncn2)n1`, the inhibition was -1.38%. In the case of `C/C(=N/Nc1ccc(Cl)cc1)c1cnnc(-c2ccccc2)n1` it was -8.35%; in that of `COC(=O)c1cccc(N(CC(=O)NCC2CCCO2)C(=O)CCC(=O)Nc2cc(C)on2)c1` (centres undefined), 5.29%; in that of `CN(C)c1ccc(/C=C/C(=O)c2ccc(C(C)(C)C)cc2)cc1[N+](=O)[O-]`, 30.9%. As to `O=C(COC(=O)CCCN1C(=O)c2cccc3cccc(c23)C1=O)NC1CCS(=O)(=O)C1` (centres undefined), the inhibition was -2.87%. The same measure for `Cc1cccc2cc(CN(Cc3cccs3)C(=S)NCc3ccco3)c(=O)[nH]c12`: 19.1%; for `COC(=O)C1=C(N)Oc2cc(C)[nH]c(=O)c2C1c1ccc(Cl)cc1` (centres undefined): -16.2%.

On to `CCN1C(=O)c2cccc3c(S(=O)(=O)Nc4ccccc4O)ccc1c23`, for which the inhibition is 62.5% (active). For the compound `CCOCCCNC(=O)C(NC(=O)c1ccc(=O)[nH]c1)c1ccc(Cl)cc1` (centres undefined), the inhibition is -20.6%. In the case of `Cc1ccc(N(NC(=O)C(C)(C)O)C(=O)c2ccccc2)cc1C` it was -3.58%.

On to `CC1CCN(C(=O)c2cc3nc(C4CC4)cc(C(F)(F)F)n3n2)CC1`, for which the inhibition was 0.061%. The same measure for `CC(C)[C@@H]1COC(c2cccc(C3=N[C@H](C(C)C)CO3)c2)=N1`: -13.9%. The same measure for `Cc1cccc(-n2ncc(Cl)c(Cl)c2=O)c1`: 100% (active).

The inhibition is the drop in the measured response relative to a control, in per cent.

These data come from PubChem BioAssay AID485346 (Sanford-Burnham Center for Chemical Genomics, 2010).
